According to PubChem BioAssay (EPA / NIEHS):
Results filed as inconclusive are left out. Calls of active or inactive are those of the source. How the source made its calls: active means hit-call score of the fitted dose curve at least 0.9, where 1 is the maximum; inconclusive means response in the unintended direction; inactive means score below 0.9.

Tests used:
[1] = target: human Thromboxane A2 Receptor (TXA2), TBXA2R (gene 6915) (UniProt P21731); test: NVS_GPCR_hTXA2: NovaScreen (NVS) G Protein-Coupled Receptor Assay for human Thromboxane A2 Receptor (TXA2) (AID 2283282);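 further: actives reduce bound radioligand signal relative to DMSO baseline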
Sequence of human Thromboxane A2 Receptor (TXA2), TBXA2R (gene 6915) (P21731 whole entry, looked up): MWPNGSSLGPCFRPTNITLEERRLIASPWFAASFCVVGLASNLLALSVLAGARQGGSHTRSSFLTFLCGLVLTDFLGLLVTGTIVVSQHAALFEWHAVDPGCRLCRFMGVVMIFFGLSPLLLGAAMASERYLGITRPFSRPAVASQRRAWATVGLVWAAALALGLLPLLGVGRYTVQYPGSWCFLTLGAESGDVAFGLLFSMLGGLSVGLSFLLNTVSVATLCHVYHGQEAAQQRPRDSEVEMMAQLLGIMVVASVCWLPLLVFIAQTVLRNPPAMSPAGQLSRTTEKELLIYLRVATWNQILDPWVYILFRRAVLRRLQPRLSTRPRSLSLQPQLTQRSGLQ
Procedure, shortened: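 Biochem binding, human platelets, cell-free; competitive radioligand displacement; 1 h; filter radiodetection. 25 uM duplicate primary, conc. series secondary; DMSO neg. ctrl.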

[2] = target: human Dopamine Receptor D2 (DRD2), DRD2 (gene 1813) (UniProt P14416); test: NVS_GPCR_hDRD2s: NovaScreen (NVS) G Protein-Coupled Receptor Assay for human Dopamine Receptor D2 (DRD2) (AID 2283266)
Sequence of human Dopamine Receptor D2 (DRD2), DRD2 (gene 1813) (P14416 whole entry, looked up): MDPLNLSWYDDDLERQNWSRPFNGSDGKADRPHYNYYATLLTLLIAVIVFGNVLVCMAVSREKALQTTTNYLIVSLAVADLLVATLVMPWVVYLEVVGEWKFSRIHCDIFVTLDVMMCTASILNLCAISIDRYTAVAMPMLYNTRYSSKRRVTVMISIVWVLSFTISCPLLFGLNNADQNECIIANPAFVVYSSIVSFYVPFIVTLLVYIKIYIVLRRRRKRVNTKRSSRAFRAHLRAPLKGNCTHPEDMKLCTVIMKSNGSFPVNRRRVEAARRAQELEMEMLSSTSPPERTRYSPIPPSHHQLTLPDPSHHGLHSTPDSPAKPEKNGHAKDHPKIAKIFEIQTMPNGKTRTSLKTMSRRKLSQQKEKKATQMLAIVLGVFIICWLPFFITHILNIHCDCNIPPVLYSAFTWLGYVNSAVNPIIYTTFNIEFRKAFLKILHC
Procedure, shortened: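 Radioligand displacement used human DRD2 membranes extracted from CHO cells and was read by filter-based scintillation counting after 1.5 hours. Primary screening was in duplicate at 25 uM. Loss of signal versus DMSO was fitted, with concentration series in follow-up.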

[3] = target: D(1A) dopamine receptor (Homo sapiens) (UniProt P21728); test: NVS_GPCR_hDRD1: NovaScreen (NVS) G Protein-Coupled Receptor Assay for human Dopamine Receptor D1 (DRD1) (AID 2283269)
Sequence of D(1A) dopamine receptor (Homo sapiens) (P21728 whole entry, looked up): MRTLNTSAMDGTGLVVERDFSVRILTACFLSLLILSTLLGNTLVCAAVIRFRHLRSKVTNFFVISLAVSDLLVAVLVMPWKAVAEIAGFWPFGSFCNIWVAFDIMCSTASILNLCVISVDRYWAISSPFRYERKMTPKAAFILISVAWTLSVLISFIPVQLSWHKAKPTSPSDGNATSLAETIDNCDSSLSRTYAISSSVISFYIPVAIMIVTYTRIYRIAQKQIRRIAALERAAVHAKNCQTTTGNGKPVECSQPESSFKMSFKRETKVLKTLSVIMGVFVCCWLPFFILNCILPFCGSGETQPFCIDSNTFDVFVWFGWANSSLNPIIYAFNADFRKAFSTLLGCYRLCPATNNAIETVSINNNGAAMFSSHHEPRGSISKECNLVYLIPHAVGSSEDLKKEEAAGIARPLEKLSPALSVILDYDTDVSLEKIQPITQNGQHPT
Procedure, shortened: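 Radioligand displacement binding on membranes/protein extracted from HEK293 expressing human D1, cell-free; read 1 h after dosing by filter-based scintillation counting. Primary screen in duplicate at 25 uM, actives followed up in concentration series; signal loss versus DMSO baseline.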

[4] = target: Muscarinic acetylcholine receptor M1 (Homo sapiens) (UniProt P11229); test: NVS_GPCR_hM1: NovaScreen (NVS) G Protein-Coupled Receptor Assay for human Muscarinic, M1 Receptor (AID 2283270)
Sequence of Muscarinic acetylcholine receptor M1 (Homo sapiens) (P11229 whole entry, looked up): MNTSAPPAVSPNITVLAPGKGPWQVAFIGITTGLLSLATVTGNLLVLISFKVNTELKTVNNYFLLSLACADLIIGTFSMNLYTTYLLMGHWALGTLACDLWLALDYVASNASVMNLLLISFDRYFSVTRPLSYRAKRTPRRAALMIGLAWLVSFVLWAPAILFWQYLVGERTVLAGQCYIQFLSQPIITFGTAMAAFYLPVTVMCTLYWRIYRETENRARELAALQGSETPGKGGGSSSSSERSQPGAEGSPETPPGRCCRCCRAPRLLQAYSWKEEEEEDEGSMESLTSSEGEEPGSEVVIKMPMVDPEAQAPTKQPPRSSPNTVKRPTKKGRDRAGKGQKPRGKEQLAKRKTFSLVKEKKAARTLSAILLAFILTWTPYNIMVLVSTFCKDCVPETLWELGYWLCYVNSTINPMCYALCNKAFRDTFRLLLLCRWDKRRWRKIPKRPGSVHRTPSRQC
Procedure, shortened: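 Cell-free radioligand displacement using membrane protein extracted from CHO cells, read by filter-based scintillation counting 1 h after dosing. Loss of bound signal fitted versus DMSO; primary screen single concentration 25 uM in duplicate, actives followed by concentration series.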

[5] = target: Muscarinic acetylcholine receptor M3 (Homo sapiens) (UniProt P20309); test: NVS_GPCR_hM3: NovaScreen (NVS) G Protein-Coupled Receptor Assay for human Muscarinic, M3 Receptor (AID 2283272)
Sequence of Muscarinic acetylcholine receptor M3 (Homo sapiens) (P20309 whole entry, looked up): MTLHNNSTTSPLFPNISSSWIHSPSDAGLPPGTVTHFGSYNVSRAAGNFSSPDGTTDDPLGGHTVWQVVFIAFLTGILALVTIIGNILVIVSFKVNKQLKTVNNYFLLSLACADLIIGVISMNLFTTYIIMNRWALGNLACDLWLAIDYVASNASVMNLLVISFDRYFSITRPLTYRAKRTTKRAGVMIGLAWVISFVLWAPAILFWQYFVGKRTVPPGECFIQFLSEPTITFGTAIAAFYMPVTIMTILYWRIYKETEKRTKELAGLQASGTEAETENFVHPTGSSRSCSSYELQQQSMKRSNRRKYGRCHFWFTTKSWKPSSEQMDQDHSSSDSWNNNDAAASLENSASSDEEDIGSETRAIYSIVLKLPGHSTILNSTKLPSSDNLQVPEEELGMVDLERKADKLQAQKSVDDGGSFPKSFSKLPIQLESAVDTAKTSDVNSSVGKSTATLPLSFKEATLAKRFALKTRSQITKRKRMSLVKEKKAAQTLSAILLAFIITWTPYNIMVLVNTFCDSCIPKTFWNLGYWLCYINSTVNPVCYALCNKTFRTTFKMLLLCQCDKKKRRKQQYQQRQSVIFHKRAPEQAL
Procedure, shortened: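 Radioligand displacement binding on human M3 receptor in CHO-derived membranes, 1 h incubation, filter-based scintillation counting. Primary screen in duplicate at 25 uM; actives followed up in concentration series; loss of signal versus DMSO.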

[6] = target: Muscarinic acetylcholine receptor M2 (Homo sapiens) (UniProt P08172); test: NVS_GPCR_hM2: NovaScreen (NVS) G Protein-Coupled Receptor Assay for human Muscarinic, M2 Receptor (AID 2283273)
Sequence of Muscarinic acetylcholine receptor M2 (Homo sapiens) (P08172 whole entry, looked up): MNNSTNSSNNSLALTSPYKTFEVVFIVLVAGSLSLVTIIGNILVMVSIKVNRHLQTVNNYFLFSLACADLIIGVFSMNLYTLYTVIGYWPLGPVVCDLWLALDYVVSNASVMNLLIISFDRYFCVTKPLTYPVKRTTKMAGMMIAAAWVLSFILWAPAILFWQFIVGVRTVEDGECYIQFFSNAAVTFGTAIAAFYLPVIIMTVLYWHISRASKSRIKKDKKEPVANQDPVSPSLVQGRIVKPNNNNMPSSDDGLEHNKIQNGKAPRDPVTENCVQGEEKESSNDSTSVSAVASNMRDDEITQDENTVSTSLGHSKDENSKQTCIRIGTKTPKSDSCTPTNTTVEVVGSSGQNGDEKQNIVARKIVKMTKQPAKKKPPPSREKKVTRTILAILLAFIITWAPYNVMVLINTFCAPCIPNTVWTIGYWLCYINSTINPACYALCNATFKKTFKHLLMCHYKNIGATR
Procedure, shortened: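 Radioligand displacement on human M2 receptor membranes from CHO cells, 1 h incubation, filtration with scintillation counting. Primary screen in duplicate at 25 uM; actives retested in concentration series; loss of signal fitted versus DMSO.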

[7] = target: human Muscarinic, M4 Receptor, CHRM4 (gene 1132) (UniProt P08173); test: NVS_GPCR_hM4: NovaScreen (NVS) G Protein-Coupled Receptor Assay for human Muscarinic, M4 Receptor (AID 2283274)
Sequence of human Muscarinic, M4 Receptor, CHRM4 (gene 1132) (P08173 whole entry, looked up): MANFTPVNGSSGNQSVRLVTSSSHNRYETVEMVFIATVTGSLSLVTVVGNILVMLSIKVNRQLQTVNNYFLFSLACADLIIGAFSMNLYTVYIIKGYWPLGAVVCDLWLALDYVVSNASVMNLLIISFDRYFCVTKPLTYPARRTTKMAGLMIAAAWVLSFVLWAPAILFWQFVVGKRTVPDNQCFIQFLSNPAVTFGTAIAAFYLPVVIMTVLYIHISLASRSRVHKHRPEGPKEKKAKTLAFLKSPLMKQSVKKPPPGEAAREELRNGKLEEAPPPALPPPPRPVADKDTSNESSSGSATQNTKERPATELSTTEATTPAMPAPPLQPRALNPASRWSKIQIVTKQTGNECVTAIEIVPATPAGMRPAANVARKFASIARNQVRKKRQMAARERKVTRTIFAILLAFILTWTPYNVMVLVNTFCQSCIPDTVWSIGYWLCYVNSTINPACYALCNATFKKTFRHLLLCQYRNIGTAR
Procedure, shortened: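 Cell-free radioligand displacement using CHO-derived human M4 receptor protein, 1 h after dosing; bound radioactivity by filtration and scintillation counting. Primary screen single 25 uM duplicate, actives followed in concentration series.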

[8] = target: Muscarinic acetylcholine receptor M5 (Homo sapiens) (UniProt P08912); test: NVS_GPCR_hM5: NovaScreen (NVS) G Protein-Coupled Receptor Assay for human Muscarinic, M5 Receptor (AID 2283275)
Sequence of Muscarinic acetylcholine receptor M5 (Homo sapiens) (P08912 whole entry, looked up): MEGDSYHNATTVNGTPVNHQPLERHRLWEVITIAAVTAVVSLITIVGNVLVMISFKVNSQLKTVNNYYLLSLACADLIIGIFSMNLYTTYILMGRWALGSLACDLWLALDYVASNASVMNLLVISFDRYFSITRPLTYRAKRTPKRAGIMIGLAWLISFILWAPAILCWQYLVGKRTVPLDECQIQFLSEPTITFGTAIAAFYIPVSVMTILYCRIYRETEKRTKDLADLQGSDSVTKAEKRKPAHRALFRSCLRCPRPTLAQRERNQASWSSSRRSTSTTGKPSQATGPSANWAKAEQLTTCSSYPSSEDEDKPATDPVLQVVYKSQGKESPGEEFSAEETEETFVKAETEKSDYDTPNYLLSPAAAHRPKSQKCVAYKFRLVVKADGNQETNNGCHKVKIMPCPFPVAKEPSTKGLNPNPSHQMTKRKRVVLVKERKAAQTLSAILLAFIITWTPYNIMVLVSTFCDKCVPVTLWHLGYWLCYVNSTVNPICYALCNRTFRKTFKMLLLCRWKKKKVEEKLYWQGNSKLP
Procedure, shortened: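 Radioligand displacement on CHO-derived membrane preparations, 1 h, filter-based scintillation counting. Single-concentration duplicate screen at 25 uM; hits (e.g. 30% inhibition) retested in singleton concentration-response up to 50 uM. Loss of binding fitted versus DMSO.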

[9] = target: Neuropeptide Y receptor type 2 (Homo sapiens) (UniProt P49146); test: NVS_GPCR_hNPY2: NovaScreen (NVS) G Protein-Coupled Receptor Assay for human Neuropeptide Receptor Y2 (NPY2) (AID 2283277)
Procedure, shortened: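 Radioligand binding on membranes extracted from SK-N-MC cells, cell-free, read 1 h after dosing by filter-based scintillation counting. Loss of signal vs DMSO. Primary screen in duplicate at 25 uM; actives followed up in concentration-response up to 50 uM.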

[10] = target: human Histamine 1 Receptor (H1), HRH1 (gene 3269) (UniProt P35367); test: NVS_GPCR_hH1: NovaScreen (NVS) G Protein-Coupled Receptor Assay for human Histamine 1 Receptor (H1) (AID 2283268)
Sequence of human Histamine 1 Receptor (H1), HRH1 (gene 3269) (P35367 whole entry, looked up): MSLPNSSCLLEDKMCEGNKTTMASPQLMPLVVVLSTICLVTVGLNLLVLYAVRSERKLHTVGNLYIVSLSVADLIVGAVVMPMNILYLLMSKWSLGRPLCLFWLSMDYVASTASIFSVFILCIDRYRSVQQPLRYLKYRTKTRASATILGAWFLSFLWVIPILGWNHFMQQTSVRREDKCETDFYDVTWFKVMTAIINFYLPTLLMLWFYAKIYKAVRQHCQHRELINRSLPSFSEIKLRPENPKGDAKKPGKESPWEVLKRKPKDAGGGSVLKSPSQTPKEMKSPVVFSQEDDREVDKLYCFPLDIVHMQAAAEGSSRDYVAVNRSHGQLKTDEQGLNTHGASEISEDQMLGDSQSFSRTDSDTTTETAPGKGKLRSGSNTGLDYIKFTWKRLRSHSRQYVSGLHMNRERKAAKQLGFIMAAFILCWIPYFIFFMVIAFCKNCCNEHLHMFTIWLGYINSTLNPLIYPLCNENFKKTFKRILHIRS
Procedure, shortened: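 Cell-free radioligand displacement at human H1 receptor, 1 h, filter scintillation counting; primary screen 25 uM in duplicate, hits in concentration series; loss of binding fitted vs DMSO.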

[11] = target: human Opioid Receptor Delta 1 (Opiate D1), OPRD1 (gene 4985) (UniProt P41143); test: NVS_GPCR_hOpiate_D1: NovaScreen (NVS) G Protein-Coupled Receptor Assay for human Opioid Receptor Delta 1 (Opiate D1) (AID 2283280)
Procedure, shortened: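 Radioligand displacement on membranes from CHO cells expressing the receptor, read by filter scintillation counting 1 h after dosing. Duplicate single-point screen at 25 uM, then concentration series for actives; loss of signal versus DMSO.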

[12] = target: human Neurokinin, NK2 Receptor, TACR2 (gene 6865) (UniProt P21452); test: NVS_GPCR_hNK2: NovaScreen (NVS) G Protein-Coupled Receptor Assay for human Neurokinin, NK2 Receptor (AID 2283278);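 further: actives reduce bound radioligand signal relative to DMSO baseline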
Sequence of human Neurokinin, NK2 Receptor, TACR2 (gene 6865) (P21452 whole entry, looked up): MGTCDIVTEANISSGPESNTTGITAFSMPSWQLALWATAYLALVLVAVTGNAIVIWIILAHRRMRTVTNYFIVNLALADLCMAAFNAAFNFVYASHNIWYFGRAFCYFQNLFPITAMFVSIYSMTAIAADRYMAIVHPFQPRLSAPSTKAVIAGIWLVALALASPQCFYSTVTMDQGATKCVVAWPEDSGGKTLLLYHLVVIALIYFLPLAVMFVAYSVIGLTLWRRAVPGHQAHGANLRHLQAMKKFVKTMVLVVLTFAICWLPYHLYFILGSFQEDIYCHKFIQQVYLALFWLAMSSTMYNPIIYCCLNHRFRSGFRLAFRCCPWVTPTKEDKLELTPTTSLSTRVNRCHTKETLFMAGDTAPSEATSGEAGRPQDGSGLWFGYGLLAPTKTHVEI
Procedure, shortened: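 Radioligand binding on membranes from CHO cells expressing receptor, filter-based scintillation read 4 h after dosing. Initial duplicate screen at 25 uM, actives in concentration series; loss of signal versus DMSO.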

[13] = target: human Neuropeptide Receptor Y1 (NPY1), NPY1R (gene 4886) (UniProt P25929); test: NVS_GPCR_hNPY1: NovaScreen (NVS) G Protein-Coupled Receptor Assay for human Neuropeptide Receptor Y1 (NPY1) (AID 2283276)
Procedure, shortened: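 Cell-free radioligand binding using receptor extracted from SK-N-MC cells, 1 h incubation, filter-based scintillation counting. Primary screen single concentration 25 uM in duplicate; actives followed in concentration series. Loss of bound signal scored versus DMSO.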

[14] = target: human Endothelin Receptor Type B (ETB), EDNRB (gene 1910) (UniProt P24530); test: NVS_GPCR_hETB: NovaScreen (NVS) G Protein-Coupled Receptor Assay for human Endothelin Receptor Type B (ETB) (AID 2283267)
Procedure, shortened: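 Human astrocytoma cell membranes; radioligand competitive binding read by filter scintillation counting 4 hours after dosing. Single-concentration duplicate screen at 25 uM, then singleton concentration-response up to 50 uM; loss of signal versus DMSO.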

[15] = target: human Leukotriene B4 Receptor 1 (LTB4-BLT1), LTB4R (gene 1241) (UniProt Q15722); test: NVS_GPCR_hLTB4_BLT1: NovaScreen (NVS) G Protein-Coupled Receptor Assay for human Leukotriene B4 Receptor 1 (LTB4-BLT1) (AID 2283271)
Procedure, shortened: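 Radioligand displacement binding on receptor extracted from human neutrophils, cell-free, 1 h after dosing; filter-based scintillation counting. Primary screen in duplicate at 25 uM, actives retested in concentration-response up to 50 uM; loss of signal versus DMSO.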

[16] = target: human Neurotensin Receptor (NTS), NTSR1 (gene 4923) (UniProt P30989); test: NVS_GPCR_hNTS: NovaScreen (NVS) G Protein-Coupled Receptor Assay for human Neurotensin Receptor (NTS) (AID 2283279)
Procedure, shortened: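 Radioligand displacement on human NTSR1 protein from CHO cells, cell-free, 1 h, filter-based scintillation counting. Primary screen at 25 uM in duplicate; hits rerun in concentration-response up to 50 uM.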

[17] = target: human Orphanin, Opioid Related Nociceptin Receptor 1 (ORL1), OPRL1 (gene 4987) (UniProt P41146); test: NVS_GPCR_hORL1: NovaScreen (NVS) G Protein-Coupled Receptor Assay for human Orphanin, Opioid Related Nociceptin Receptor 1 (ORL1) (AID 2283283)
Procedure, shortened: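 Filter-based radioligand displacement with receptor extracted from HEK293 cells, read 1 hour after dosing by scintillation counting. Duplicate single-point screen at 25 uM; qualifying chemicals then run in concentration-response to 50 uM, analysed relative to DMSO.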

[18] = target: human Endothelin Receptor Type A (ETA), EDNRA (gene 1909) (UniProt P25101); test: NVS_GPCR_hETA: NovaScreen (NVS) G Protein-Coupled Receptor Assay for human Endothelin Receptor Type A (ETA) (AID 2283265)
Procedure, shortened: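 Cell-free radioligand displacement using SH-SY5Y-derived protein, 3 h incubation, filter-based scintillation counting. Primary screen in duplicate at 25 uM; actives then run in concentration-response up to 50 uM; loss of binding fitted versus DMSO.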

**Q.** For `Cc1cccc(O)c1C`, which outcome [1] is on record?
**A.** The outcome was “inactive”.

**Q.** Which AC50 [2] does the source give for `COc1cc(C(C)C)c2c(c1)S(=O)(=O)N(COc1cc(=O)n3cccc(OCCN4CCCCC4)c3n1)C2=O` here?
**A.** Its AC50 is 1.6 µM (active).

**Q.** And the AC50 [3]?
**A.** The AC50 was 6.25 µM (active).

**Q.** What about the AC50 [4] of the same compound?
**A.** The AC50 was 2 µM (active).

**Q.** What about the AC50 [5] of the same compound?
**A.** The AC50 was 8.91 µM (active).

**Q.** And the AC50 [6]?
**A.** Its AC50 is 0.681 µM (active).

**Q.** And the AC50 [7]?
**A.** Its AC50 is 3.98 µM (active).

**Q.** And the AC50 [8]?
**A.** The AC50 was 3.71 µM (active).

**Q.** And the AC50 [9]?
**A.** The AC50 was 0.84 µM (active).

**Q.** Which outcome [10] does the source give for `c1ccc2cc3ccccc3cc2c1` here?
**A.** Its outcome is “inactive”.

**Q.** How did the AC50 [6] turn out when `Cc1ncc([C@@H](CCCCCCc2ccc3c(n2)NCCC3)CC(=O)O)cn1` was run?
**A.** The AC50 was 19.2 µM (active).

**Q.** What about the outcome [11] of the same compound?
**A.** The outcome was “inactive”.

**Q.** With `OCc1c[nH]c2ccccc12` as the compound, how does the AC50 [12] read?
**A.** Its AC50 is 19.7 µM (active).

**Q.** And the outcome [1]?
**A.** Its outcome is “inactive”.

**Q.** With `c1ccc(C(O[C@@H]2CCCN(CCc3ccc4c(c3)OCO4)C2)c2ccccc2)cc1` as the compound, how does the AC50 [2] read?
**A.** Its AC50 is 5.47 µM (active).

**Q.** And the AC50 [10]?
**A.** Its AC50 is 5.62 µM (active).

**Q.** And the AC50 [3]?
**A.** The AC50 was 4.11 µM (active).

**Q.** And the AC50 [4]?
**A.** Its AC50 is 0.031 µM (active).

**Q.** What about the AC50 [5] of the same compound?
**A.** The AC50 was 0.0184 µM (active).

**Q.** What about the AC50 [6] of the same compound?
**A.** The AC50 was 0.0461 µM (active).

**Q.** What about the AC50 [7] of the same compound?
**A.** The AC50 was 0.0501 µM (active).

**Q.** And the AC50 [8]?
**A.** Its AC50 is 0.00937 µM (active).

**Q.** What about the outcome [13] of the same compound?
**A.** Its outcome is “inactive”.

**Q.** And the AC50 [12]?
**A.** The AC50 was 5.79 µM (active).

**Q.** What about the AC50 [11] of the same compound?
**A.** Its AC50 is 19.4 µM (active).

**Q.** For `OCC(CO)(CO)CO`, which outcome [14] is on record?
**A.** The outcome was “inactive”.

**Q.** What about the outcome [15] of the same compound?
**A.** The outcome was “inactive”.

**Q.** How did the AC50 [12] turn out when `NNC(=O)c1ccncc1` was run?
**A.** Its AC50 is 2.18 µM (active).

**Q.** What does the source list for `CCCCCCCCN(C)C`?
**A.** outcome [10]: inactive; AC50 [16]: 16.7 µM (active)

**Q.** Which AC50 [13] does the source give for `CCN(CC)C(=S)SSC(=S)N(CC)CC` here?
**A.** Its AC50 is 17.5 µM (active).

**Q.** And the AC50 [12]?
**A.** Its AC50 is 1.35 µM (active).

**Q.** What about the AC50 [17] of the same compound?
**A.** Its AC50 is 14 µM (active).

**Q.** What does the source list for `CC[C@H](C)C(=O)O[C@H]1C[C@H](O)C=C2C=C[C@H](C)[C@H](CC[C@@H](O)C[C@@H](O)CC(=O)O)[C@H]21`?
**A.** outcome [18]: inactive; outcome [1]: inactive

**Q.** Which results are given for `O=S(=O)(O)c1ccc(N=Nc2c(O)ccc3cc(S(=O)(=O)O)ccc23)cc1`?
**A.** AC50 [2]: 8.72 µM (active); AC50 [3]: 38.4 µM (active); outcome [5]: inactive; outcome [7]: inactive

**Q.** How did the outcome [15] turn out when `NC(N)=O` was run?
**A.** Its outcome is “inactive”.

**Q.** What does the source list for `Cc1nccn1-c1ccc(Sc2cccc(C3(C(N)=O)CCOCC3)c2)cc1`?
**A.** AC50 [4]: 7.4 µM (active); outcome [5]: inactive; AC50 [6]: 6.6 µM (active); AC50 [7]: 6.73 µM (active); outcome [8]: inactive
